Here are results for 86 sequences from the supplement of paper PMC12636033.

± gives the standard deviation of the averaged measurements. In all, about 33,000 sequences were measured (“E-score (rank enrichment, -0.5 to 0.5)”: median about -0.0068, highest 2% from about 0.24 on). The full list was thinned out, with the highest values kept by preference.

For the assay, the system named is muMax20 (Max(13-93) K31hArg/K57hArg, M65Nle). The experiment in a line: PBM 8-mer E-score (E-score (rank enrichment, -0.5 to 0.5)); higher = stronger preferential binding. As to the method:
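Protein binding microarray (universal PBM chip covering all 10-mers in fixed probe flanks) with chemically synthesized human Max(13-93) bHLH-LZ analogs (not full-length Max) bearing noncanonical residues (hArg, Tha, Aib, Nle at 65) and aromatic Cys staples. Read-out per 8-mer (and its reverse complement): E-score (rank-based enrichment, -0.5 to 0.5) and Z-score of median probe intensity.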
Turning to GTATAACA, the “PBM 8-mer E-score” value is 0.228 ± 0.019.
The value for ACTTGATG was 0.0184 ± 0.013.
As for ATAACACA, the figure is 0.186 ± 0.067.
For GATAGAGC, the “PBM 8-mer E-score” value was -0.15 ± 0.001.
As for AGCCGCCG, the “PBM 8-mer E-score” value was -0.192 ± 0.18.
In the case of ACCACGTC, the “PBM 8-mer E-score” value amounted to 0.0772 ± 0.1.
As for GAAAACCC, the figure is 0.11 ± 0.0093.
The value for ACCATGTC was 0.0641 ± 0.067; that for TACCCCAA was 0.157 ± 0.005.
The value for GACGGCCA was -0.0819 ± 0.046.
In the case of AGCACGTA, the “PBM 8-mer E-score” value was 0.0788 ± 0.0046.
As for CTTTAATA, the figure is 0.16 ± 0.04; as for GAAACGGC, 0.0377 ± 0.059; as for GACATGTC, -0.00641 ± 0.13.
As for TGTGTGAA, the figure is 0.183 ± 0.038; as for CATACCAG, 0.0299 ± 0.094.
As for CTAGTTAC, the figure is -0.0138 ± 0.072; as for ACATGTAA, 0.249 ± 0.034.
With CAAGTCGC, the “PBM 8-mer E-score” value was -0.102 ± 0.035.
Take CAATCTTC: the “PBM 8-mer E-score” value was -0.0387 ± 0.0054.
The value for AGCACCCG was -0.159 ± 0.024; that for CTTTCCTA was -0.0321 ± 0.019; that for ATCATACA was 0.28 ± 0.069.
As for AATAAACC, the figure is 0.175 ± 0.022; as for GGCCTATA, -0.132 ± 0.045.
The value for CATCCGGC was -0.291 ± 0.032.
Regarding AATAAAAT, the “PBM 8-mer E-score” value was found to be 0.0637 ± 0.011.
The value for AACGTGCA was 0.225 ± 0.0061; that for CTTACTAC was 0.197 ± 0.1.
The value for CAAAAACG was 0.111 ± 0.068; that for AATACGAA was 0.136 ± 0.041; that for AATTAAGC was 0.191 ± 0.046.
Consider ACTACAAG, for which the “PBM 8-mer E-score” value is 0.135 ± 0.062.
As for CCATACAG, the “PBM 8-mer E-score” value was determined as -0.0198 ± 0.047.
On to AACATACA, for which the “PBM 8-mer E-score” value worked out at 0.252 ± 0.0071.
The value for ATATCACA was 0.117 ± 0.14.
The value for GAGTGGCA was -0.0109 ± 0.066; that for CACCATTA was 0.0322 ± 0.16.
On to GCATTATA, for which the “PBM 8-mer E-score” value came to 0.129 ± 0.031.
As for GTACTCCA, the figure is -0.0757 ± 0.025.
As for CATGCTGA, the figure is 0.2602 ± 0.0021; as for ACAGGTGA, 0.264 ± 0.062; as for TTAAACAA, 0.0932 ± 0.11.
Regarding AAGACACA, the “PBM 8-mer E-score” value was 0.1216 ± 0.00079.
As for CCTTCGAC, the figure is -0.147 ± 0.0063; as for AAGTCACG, 0.0988 ± 0.052; as for TTAAGGAA, 0.0354 ± 0.0092.
In the case of ATACAGTA, the “PBM 8-mer E-score” value was 0.233 ± 0.095.
The value for ATAATTAG was 0.223 ± 0.1; that for AACGTGGA was 0.162 ± 0.015; that for AAATAACG was 0.309 ± 0.086.
As for AAACGCGT, the figure is 0.0946 ± 0.058; as for AGAAATAA, 0.259 ± 0.097.
As for CACATGTA, the figure is 0.347 ± 0.045; as for GGTAATAA, 0.0931 ± 0.008; as for CACAATAC, 0.126 ± 0.028.
Take GATTAAAC: the “PBM 8-mer E-score” value is 0.134 ± 0.071.
As for CTCACGGA, the figure is -0.205 ± 0.023; as for ATGGTAAG, 0.0283 ± 0.054; as for AACTTATG, 0.0994 ± 0.081.
As for CATGTTGA, the figure is 0.193 ± 0.044.
ATTGCAAA: the “PBM 8-mer E-score” value is 0.0872 ± 0.083.
As for CTATATGA, the figure is 0.109 ± 0.074.
As for GAACCTCC, the figure is -0.133 ± 0.0052.
Turning to ATTGTAAA, the “PBM 8-mer E-score” value was 0.244 ± 0.021.
The value for GAGGCAAA was 0.154 ± 0.077; that for AATTAAAC was 0.268 ± 0.072; that for ACTAGAGG was 0.113 ± 0.047.
AGGCGCGG: the “PBM 8-mer E-score” value was -0.125 ± 0.07.
As for ACTCCAGA, the figure is -0.0288 ± 0.033.
The value for AGCGGCCA was -0.227 ± 0.059; that for CCCGCCCC was 0.273 ± 0.057; that for AACTGGCG was -0.0858 ± 0.061.
As for GACAAAAA, the figure is 0.144 ± 0.007.
ACCCACGA: the “PBM 8-mer E-score” value was 0.0663 ± 0.055.
The value for GGCTCCCA was -0.218 ± 0.099; that for CAGATCCG was -0.166 ± 0.073; that for ACGTCTGA was -0.0769 ± 0.16.
As for ACATCTAG, the figure is -0.0494 ± 0.021.
As to ATGTATAA, the “PBM 8-mer E-score” value was determined as 0.268 ± 0.022.
As for GACGTAAC, the figure is 0.0633 ± 0.061.
On to AATATTGC, for which the “PBM 8-mer E-score” value was found to be 0.138 ± 0.076.
On to ATACGTAA, for which the “PBM 8-mer E-score” value is 0.112 ± 0.077.
As for CGAGCAGC, the figure is -0.0303 ± 0.083; as for ACCCACCC, 0.299 ± 0.091; as for ACACGTCA, 0.246 ± 0.006.
